The text below walks through data of PubChem BioAssay (EPA / NIEHS).

Some structures have more than one record in an assay (separate samples or runs), and their calls can disagree. Activity calls are given as the source filed them. Rule for the calls: active = hit-call score of the fitted dose curve at least 0.9, where 1 is the maximum; inactive = score below 0.9.

Read-out in assay [1]: Macrophage colony-stimulating factor (MCSF), CSF1 (gene 1435)
Nature of the assay: BSK_hDFCGF_MCSF: BioMAP Diversity Plus: hDFCGF Assay for Macrophage colony-stimulating factor (MCSF) Biomarker Activity (AID 2283060). The following applies: primary human foreskin fibroblasts; actives raise or lower the signal. In outline:
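fibroblasts (human foreskin, primary), 24 h post-dose; M-CSF by ELISA; bidirectional fit, DMSO = baseline.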

Assay [2] in a line: BSK_hDFCGF_SRB: Viability Assessment in the BioMAP Diversity Plus: hDFCGF Assay (AID 2283061).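 Note: cells exposed to compound for 24 h before the read.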 The conditions noted are these: primary human foreskin fibroblasts. In outline:
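SRB-based viability read on primary human skin fibroblasts at 24 h: TCA fixation, 0.1% dye, 560 nm. Gain or loss of signal is fitted against the DMSO negative control.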

Read-out in assay [3]: TIMP metallopeptidase inhibitor 1 (TIMP1), TIMP1 (gene 7076)
The experiment in a line: BSK_hDFCGF_TIMP1: BioMAP Diversity Plus: hDFCGF Assay for TIMP metallopeptidase inhibitor 1 (TIMP1) Biomarker Activity (AID 2283062). The following applies: primary human foreskin fibroblasts; actives raise or lower the signal. The method in brief:
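Bidirectional curve fitting against DMSO baseline yielded this endpoint, based on ELISA detection of TIMP-1 in primary human foreskin fibroblasts exposed to compound for 24 h.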

Read-out in assay [4]: Matrix Metallopeptidase 1 (MMP1), MMP1 (gene 4312)
The experiment in a line: BSK_hDFCGF_MMP1: BioMAP Diversity Plus: hDFCGF Assay for Matrix Metallopeptidase 1 (MMP1) Biomarker Activity (AID 2283064). The following applies: primary human foreskin fibroblasts; actives raise or lower the signal. The method in brief:
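MMP1 levels quantified by ELISA 24 h after dosing human dermal fibroblast cultures, with parallel SRB total-protein staining for overt cytotoxicity. Data fitted in both directions against DMSO baseline.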

Read-out in assay [5]: Vascular cell adhesion molecule 1 (VCAM1), VCAM1 (gene 7412)
The experiment in a line: BSK_hDFCGF_VCAM1: BioMAP Diversity Plus: hDFCGF Assay for Vascular cell adhesion molecule 1 (VCAM1) Biomarker Activity (AID 2283065). The conditions noted are these: primary human foreskin fibroblasts; actives raise or lower the signal. The method in brief: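 Measured after 24 h chemical treatment of primary human skin fibroblasts, VCAM-1 was detected by ELISA and concentration-response analysed in both directions versus DMSO vehicle.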

Read-out in assay [6]: Plasminogen activator inhibitor-1 (PAI1), SERPINE1 (gene 5054)
The experiment in a line: BSK_hDFCGF_PAI1: BioMAP Diversity Plus: hDFCGF Assay for Plasminogen activator inhibitor-1 (PAI1) Biomarker Activity (AID 2283066). The conditions noted are these: primary human foreskin fibroblasts; actives raise or lower the signal. The method in brief:
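Human skin fibroblast cultures receive chemical for 24 h before PAI-1 is measured by ELISA; signal changes are fitted bidirectionally against DMSO-treated wells.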

Read-out in assay [7]: Interferon-gamma inducible Protein 10 (IP10), CXCL10 (gene 3627)
Nature of the assay: BSK_KF3CT_IP10: BioMAP Diversity Plus: KF3CT Assay for Interferon-gamma inducible Protein 10 (IP10) Biomarker Activity (AID 2283068). The following applies: primary human keratinocytes with fibroblasts; actives raise or lower the signal. In outline: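 In a primary skin co-culture of keratinocytes and fibroblasts, IP-10 is quantified by ELISA at 24 h after dosing. SRB staining of parallel wells monitors overt toxicity. Curves are fitted both directions against DMSO.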

Assay [8] in a line: BSK_KF3CT_SRB: Viability Assessment in the BioMAP Diversity Plus: KF3CT Assay (AID 2283069).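 Note: total protein by sulforhodamine B staining as a cytotoxicity measure; read 24 h after compound addition.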 The following applies: primary human keratinocytes with fibroblasts. In outline:
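Cytotoxicity was gauged by SRB staining (0.1% SRB, 10% TCA fixation, 560 nm) of parallel cultures at 24 h. The cells were primary human skin keratinocytes co-cultured with fibroblasts, and activity was fitted in both directions against DMSO.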

Read-out in assay [9]: Interleukin-1 alpha (IL1a), IL1A (gene 3552)
The experiment in a line: BSK_KF3CT_IL1a: BioMAP Diversity Plus: KF3CT Assay for Interleukin-1 alpha (IL1a) Biomarker Activity (AID 2283070). The following applies: primary human keratinocytes with fibroblasts; actives raise or lower the signal. In outline: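 IL-1a was detected by ELISA 24 h after chemical treatment of a co-culture of human skin keratinocytes and foreskin fibroblasts. Gain or loss of signal was fitted against the DMSO baseline.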

Read-out in assay [10]: TIMP metallopeptidase inhibitor 2 (TIMP2), TIMP2 (gene 7077)
Nature of the assay: BSK_KF3CT_TIMP2: BioMAP Diversity Plus: KF3CT Assay for TIMP metallopeptidase inhibitor 2 (TIMP2) Biomarker Activity (AID 2283071). The conditions noted are these: primary human keratinocytes with fibroblasts; actives raise or lower the signal. The method in brief:
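Measurements come from ELISA detection of TIMP-2 at 24 hours in a dosed human keratinocyte and foreskin fibroblast co-culture. DMSO serves as negative control and baseline.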

Read-out in assay [11]: C-C motif chemokine 2 (Homo sapiens) (UniProt P13500)
The experiment in a line: BSK_KF3CT_MCP1: BioMAP Diversity Plus: KF3CT Assay for Monocyte Chemoattractant Protein 1 (MCP1/CCL2) Biomarker Activity (AID 2283073). The conditions noted are these: primary human keratinocytes with fibroblasts; actives raise or lower the signal. In outline:
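Biomarker MCP-1 is measured by ELISA in primary human keratinocytes co-cultured with foreskin fibroblasts, 24 h after chemical treatment; DMSO serves as the negative control and activity baseline.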

Read-out in assay [12]: Matrix Metallopeptidase 9 (MMP9), MMP9 (gene 4318)
The experiment in a line: BSK_KF3CT_MMP9: BioMAP Diversity Plus: KF3CT Assay for Matrix Metallopeptidase 9 (MMP9) Biomarker Activity (AID 2283074). The conditions noted are these: primary human keratinocytes with fibroblasts; actives raise or lower the signal. The method in brief: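 MMP-9 quantified by ELISA after 24 h chemical treatment of primary human skin keratinocyte/fibroblast co-cultures; gain or loss fitted against DMSO, with parallel SRB staining (0.1% SRB, 560 nm) for overt cytotoxicity.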

Read-out in assay [13]: urokinase plasminogen activator (uPA), PLAU (gene 5328)
The experiment in a line: BSK_KF3CT_uPA: BioMAP Diversity Plus: KF3CT Assay for urokinase plasminogen activator (uPA) Biomarker Activity (AID 2283075). The following applies: primary human keratinocytes with fibroblasts; actives raise or lower the signal. In outline:
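ELISA read-out of uPA 24 h after dosing human skin keratinocytes co-cultured with foreskin fibroblasts. Signal change fitted both ways relative to DMSO; sulforhodamine B on parallel cultures marks overt cytotoxicity.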

Read-out in assay [14]: CD40, CD40 (gene 958)
The experiment in a line: BSK_LPS_CD40: BioMAP Diversity Plus: LPS Assay for CD40 Biomarker Activity (AID 2283076). The following applies: primary human HUVEC with PBMC; actives raise or lower the signal. The method in brief:
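Using a multiplexed primary human co-culture (umbilical vein endothelium plus PBMC), CD40 was read by ELISA 24 h after dosing, with cytotoxicity tracked by sulforhodamine B staining of parallel cultures and activity fitted bidirectionally versus DMSO.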

Read-out in assay [15]: E-selectin (Homo sapiens) (UniProt P16581)
Nature of the assay: BSK_LPS_Eselectin: BioMAP Diversity Plus: LPS Assay for Eselectin Biomarker Activity (AID 2283077). The conditions noted are these: primary human HUVEC with PBMC; actives raise or lower the signal. The method in brief: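 Dose chemical onto LPS-driven HUVEC/PBMC co-culture; after 24 h, run ELISA for E-selectin; fit up- and down-going responses relative to DMSO control.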

Read-out in assay [16]: Interleukin-8 (IL8), CXCL8 (gene 3576)
Nature of the assay: BSK_LPS_IL8: BioMAP Diversity Plus: LPS Assay for Interleukin-8 (IL8) Biomarker Activity (AID 2283078). The conditions noted are these: primary human HUVEC with PBMC; actives raise or lower the signal. The method in brief:
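In this LPS system, chemical-treated human umbilical vein endothelium/PBMC co-cultures were harvested at 24 h for IL-8 ELISA.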

A short description of assay [17]: BSK_LPS_SRB: Viability Assessment in the BioMAP Diversity Plus: LPS Assay (AID 2283079).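 Note: total protein by sulforhodamine B absorbance as a cytotoxicity measure; measured one day after compound addition; fitted in both directions against DMSO so loss or gain of signal counts.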 The conditions noted are these: primary human HUVEC with PBMC. The method in brief: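 Cytotoxicity endpoint in human endothelial–PBMC co-culture: 24 h exposure, then SRB (0.1%) staining, 560 nm read.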
Read-out in assay [18]: Intercellular Adhesion Molecule 1 (ICAM1), ICAM1 (gene 3383)
The experiment in a line: BSK_KF3CT_ICAM1: BioMAP Diversity Plus: KF3CT Assay for Intercellular Adhesion Molecule 1 (ICAM1) Biomarker Activity (AID 2283067). The following applies: primary human keratinocytes with fibroblasts; actives raise or lower the signal. The method in brief: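 Bidirectional curve fitting against a DMSO baseline was applied to ICAM-1 ELISA signal from primary human skin co-cultures harvested 24 h after treatment, with SRB staining of parallel wells for overt cytotoxicity.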

Read-out in assay [19]: Transforming growth factor beta 1 (TGFb1), TGFB1 (gene 7040)
Nature of the assay: BSK_KF3CT_TGFb1: BioMAP Diversity Plus: KF3CT Assay for Transforming growth factor beta 1 (TGFb1) Biomarker Activity (AID 2283072). The conditions noted are these: primary human keratinocytes with fibroblasts; actives raise or lower the signal. The method in brief: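 TGF-b1 ELISA on a 24 h dosed co-culture of human keratinocytes and foreskin fibroblasts; cytotoxicity tracked in parallel cultures by SRB staining.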

Chain of E-selectin (Homo sapiens) (P16581 whole entry, looked up): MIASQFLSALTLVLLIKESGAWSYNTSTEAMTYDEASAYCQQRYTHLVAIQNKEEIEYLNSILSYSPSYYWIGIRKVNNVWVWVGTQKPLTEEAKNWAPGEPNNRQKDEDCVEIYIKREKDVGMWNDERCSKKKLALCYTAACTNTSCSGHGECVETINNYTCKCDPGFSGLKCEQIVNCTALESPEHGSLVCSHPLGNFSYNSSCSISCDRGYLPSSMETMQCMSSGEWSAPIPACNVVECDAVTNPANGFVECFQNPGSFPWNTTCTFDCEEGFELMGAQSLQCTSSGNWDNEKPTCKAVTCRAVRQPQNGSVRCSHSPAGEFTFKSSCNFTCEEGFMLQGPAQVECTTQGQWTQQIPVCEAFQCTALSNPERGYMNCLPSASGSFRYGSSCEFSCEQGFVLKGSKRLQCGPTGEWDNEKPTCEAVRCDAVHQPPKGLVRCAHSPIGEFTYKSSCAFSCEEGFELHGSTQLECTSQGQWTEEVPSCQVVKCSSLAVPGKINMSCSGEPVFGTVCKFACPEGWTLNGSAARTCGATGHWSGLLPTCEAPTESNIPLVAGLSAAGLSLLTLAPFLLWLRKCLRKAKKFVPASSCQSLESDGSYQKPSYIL

By AC50 is commonly meant the concentration at which the activity in the assay is half-maximal. With `O=P(O)(O)OCCC(F)(F)C(F)(F)C(F)(F)C(F)(F)C(F)(F)C(F)(F)F`, the outcome in assay [1], in [2], in assay [3], in [4], in assay [5] and in assay [6] was inactive. In addition, the result in assay [7], in assay [8], in [9], in assay [10], in assay [11] and in assay [12] was inactive. For the same compound, the outcome in assay [13], in assay [14], in assay [15], in assay [16] and in assay [17] was inactive. In addition, the AC50 in assay [14] was 823 nM (active).

In the case of `C=CC(=O)OCC(F)(F)C(F)(F)C(F)(F)C(F)(F)C(F)(F)C(F)(F)C(F)(F)F`, the result in assay [1], in [2], in [3], in [4], in assay [5] and in assay [6] was inactive. Further, the result in assay [18], in assay [7], in [8], in [9], in assay [10] and in [11] was inactive. Besides, the outcome in [12], in assay [13], in assay [14], in assay [15], in [16] and in [17] was inactive.

For `CCCCCCC(C)OC(=O)CCCCC(=O)OC(C)CCCCCC` (stereo not given), the result in assay [1], in assay [2], in [3], in assay [4], in assay [5] and in assay [6] was inactive. Besides, the result in assay [7], in assay [8], in assay [9], in assay [10], in assay [19] and in [11] was inactive. Moreover, the result in assay [12], in assay [14], in [15], in assay [16] and in [17] was inactive.

As for `CCO[Si](CCC(F)(F)C(F)(F)C(F)(F)C(F)(F)C(F)(F)C(F)(F)F)(OCC)OCC`, the result in [1], in [2], in assay [3], in assay [4], in [5] and in assay [6] was inactive. Also, the outcome in [7], in assay [8], in assay [9], in assay [10], in [11] and in [12] was inactive. Further, the result in assay [14], in assay [15], in assay [16] and in assay [17] was inactive. Also, in assay [14], the half-maximal activity concentration (AC50) was 1400 nM (active).
